Data: PubChem BioAssay (NCATS)
Inconclusive results are not listed. Calls follow the shape of the dose curve; as a rule, active = well fitted activation curve with a large enough effect; inconclusive = small, poorly fitted or top-dose-only effect; inactive = no such curve, though single readings can be large or run the other way.

Molecular target: Rap guanine nucleotide exchange factor 3 (Homo sapiens) (UniProt O95398)
Assay: Confirmatory qHTS for agonist of cAMP-regulated guanine nucleotide exchange factor 3 (EPAC1) (AID 1645881);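 also: EPAC1 catalysed release of BODIPY-GDP from Rap1B seen as fluorescence loss; 100% = effect of cAMP agonist control; nearly all actives have a fitted effect of over 75% in size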
Conditions: EPAC1 Rap1B BODIPY-GDP exchange fluorescence; series mostly up to 154 µM; activation: at the top concentration

Sequence of Rap guanine nucleotide exchange factor 3 (Homo sapiens) (O95398 whole entry, looked up): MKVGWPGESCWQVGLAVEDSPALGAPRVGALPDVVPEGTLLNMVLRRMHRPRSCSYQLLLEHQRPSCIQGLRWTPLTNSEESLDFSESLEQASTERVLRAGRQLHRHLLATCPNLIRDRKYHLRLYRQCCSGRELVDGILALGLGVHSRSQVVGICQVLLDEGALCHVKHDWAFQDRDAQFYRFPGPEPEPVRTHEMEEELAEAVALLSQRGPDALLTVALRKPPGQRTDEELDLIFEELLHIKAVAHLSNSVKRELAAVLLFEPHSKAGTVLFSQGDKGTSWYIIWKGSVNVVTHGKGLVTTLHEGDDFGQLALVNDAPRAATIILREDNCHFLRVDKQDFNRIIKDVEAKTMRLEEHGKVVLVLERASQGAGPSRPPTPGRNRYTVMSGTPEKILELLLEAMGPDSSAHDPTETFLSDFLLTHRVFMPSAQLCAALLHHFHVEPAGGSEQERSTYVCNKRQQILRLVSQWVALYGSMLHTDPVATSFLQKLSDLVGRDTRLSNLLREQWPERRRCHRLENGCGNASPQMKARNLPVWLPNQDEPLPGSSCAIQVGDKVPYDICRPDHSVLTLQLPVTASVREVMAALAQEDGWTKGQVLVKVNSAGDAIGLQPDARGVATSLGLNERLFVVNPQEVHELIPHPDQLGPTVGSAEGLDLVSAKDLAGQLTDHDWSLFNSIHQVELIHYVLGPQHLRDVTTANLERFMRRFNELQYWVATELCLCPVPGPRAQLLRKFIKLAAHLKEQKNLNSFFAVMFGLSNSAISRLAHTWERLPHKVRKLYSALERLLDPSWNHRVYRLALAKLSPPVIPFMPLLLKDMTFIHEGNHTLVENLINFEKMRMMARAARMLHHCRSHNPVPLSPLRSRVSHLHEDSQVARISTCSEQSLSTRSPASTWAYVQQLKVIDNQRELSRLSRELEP

activation, inactive:
COc1cc(-c2cc(OC)c3c(C)oc(C)c3c(=O)c2)ccc1OC(=O)c1ccccc1F -15.7%
O=C(NCc1ccccc1)C(c1ccccc1)n1c(=O)c(-c2ccco2)nc2ccccc21 (stereo not given) 0.384%
CC(C)c1ccc(/C=C/C(=O)Nc2ccc(CN3CCOCC3)cc2)cc1 17.8%
Oc1cccc(C=Nc2cccc3ccccc23)c1O -3.66%
CCCC1=C(C(=O)OCC)C(c2ccco2)C(C#N)=C(N)O1 (stereo not given) -1.56%
O=C(Nc1ccc(Br)cc1C(=O)O)c1ccc2c(c1)C(=O)N(Cc1ccccc1)C2=O 4.75%
Cc1ccc(C(=O)c2cn(Cc3cccc(C)c3)c3nc(C)ccc3c2=O)cc1 -10.3%
Clc1ccc(C(c2ccccc2)c2c[nH]c3ccccc23)s1 (stereo not given) 24.5%
CC(C)(C)Cc1c(-c2ccccc2)nc2ccc(Cl)cn12 9.57%
O=c1[nH][nH]c(-c2ccccc2O)c1C(C[N+](=O)[O-])c1ccc(Br)cc1 (stereo not given) 7.34%
C=CS(=O)(=O)N(Cc1ccccc1Br)[C@H](CO)CC(C)C 3.33%
CC1=NN(c2cccc(C(=O)O)c2)C(=O)/C1=C\C=C/c1ccccc1 8.38%
Cc1ccc(Nc2nnc(-c3ccc(C)c(S(N)(=O)=O)c3)c3ccccc23)cc1 4.4%
COc1ccc(-c2[nH]c(-c3ccc(F)cc3)nc2SCC(=O)Nc2ccc(OC)c(OC)c2)cc1 -16.2%
CN(C)S(=O)(=O)c1ccc(N2CCCC2)c(C(=O)NCC2COc3ccccc3O2)c1 (stereo not given) 6.5%
CC(=O)N1N=C(c2ccc(Cl)cc2)CC1c1ccc([N+](=O)[O-])cc1 (stereo not given) 14.3%
O=C(NCc1ccc2c(c1)CCN2C(=O)c1ccccc1)Nc1cccc(C(F)(F)F)c1 -15.9%
O=C(CC(c1ccccc1)c1cc(Cl)ccc1O)N1CCCC1 (stereo not given) 7.84%
c1cc(-c2cc3nc(NC4CCCCC4)ccn3n2)ccc1OCCN1CCOCC1 17.8%
COc1ccc(Cn2c(-c3ccc(C)cc3)nc3c(c(=O)c4ccccc4n3C)c2=O)cc1 -5.19%
C=CCN1C(=O)[C@@H]2Cc3c([nH]c4ccccc34)C(c3ccc(O)cc3)N2C1=S (stereo not given in full) -15.7%
CN(C)c1ccc(-c2[nH][nH]c(=O)c2NC(=O)c2ccccn2)cc1 11.1%
O=C(CSc1nc(O)cc(=O)n1-c1ccccc1)Nc1ccc2c3c(cccc13)CC2 3.16%
N#C/C(=C/C1=C(N2CCOCC2)C(=C/c2cccc([N+](=O)[O-])c2)/CC1)C(=O)Nc1ccccc1F -2.51%
N#Cc1c(NC(=O)CSc2ncnc3sccc23)oc(-c2ccco2)c1-c1ccco1 11.1%
CCn1c(SCC(=O)N/N=C/C=C/c2ccco2)nnc1-c1ccccc1 3.84%
COc1ccc2c(c1)Cc1sc(NC(=O)c3ccccc3C)nc1-2 14.4%
Cc1ccc2[nH]cc(C(c3ccccc3)c3ccc(Cl)s3)c2c1 (stereo not given) 27%
CCc1nc2c(OCCC3CCCCC3)cccn2c1N(C)C(=O)c1ccc(C)cc1 -5.22%
CCOc1cc(CNCCSc2nnnn2C)ccc1OCc1ccc(Cl)cc1Cl 22.1%
CC(C)N(Cc1ccccc1)C(=O)c1nc(-c2ccc(Cl)cc2)n2c1CCCCC2 7.49%
O=C(Nc1ccc(S(=O)(=O)Nc2nccs2)cc1)c1cc(-c2ccccn2)nc2ccccc12 10.5%
COc1ccc(OC)c(CNC(=O)CCCc2cn(C)c3ccccc23)c1 7.35%
Cc1ccc(C)c(Cn2c(CN(C)Cc3ccccc3)nc3c2c(=O)n(C)c(=O)n3C)c1 22.5%
Cc1ccc(Cn2ccnc2SCC(=O)Nc2ccc3c(c2)OCO3)cc1 -1.98%
COc1ccc(OC)c(C(=O)c2coc3cc(Br)c(O)c(Br)c23)c1 18.9%
Cc1ccc(N(Cc2ccc([N+](=O)[O-])cc2)C(=O)c2ccco2)cc1 15.6%
CCn1c(SCC(=O)N/N=C/C=C\c2ccco2)nc2ccccc21 6.91%
COc1cc(C2CC(=O)Oc3cc(C)c(Br)c(C)c32)cc(OC)c1OC (stereo not given) 14.8%
CCc1nc(Oc2cccc(F)c2)c2oc3ccccc3c2n1 1.64%

Molecular target: Rap guanine nucleotide exchange factor 4 (Homo sapiens) (UniProt Q8WZA2)
Sequence (Q8WZA2 whole entry, looked up): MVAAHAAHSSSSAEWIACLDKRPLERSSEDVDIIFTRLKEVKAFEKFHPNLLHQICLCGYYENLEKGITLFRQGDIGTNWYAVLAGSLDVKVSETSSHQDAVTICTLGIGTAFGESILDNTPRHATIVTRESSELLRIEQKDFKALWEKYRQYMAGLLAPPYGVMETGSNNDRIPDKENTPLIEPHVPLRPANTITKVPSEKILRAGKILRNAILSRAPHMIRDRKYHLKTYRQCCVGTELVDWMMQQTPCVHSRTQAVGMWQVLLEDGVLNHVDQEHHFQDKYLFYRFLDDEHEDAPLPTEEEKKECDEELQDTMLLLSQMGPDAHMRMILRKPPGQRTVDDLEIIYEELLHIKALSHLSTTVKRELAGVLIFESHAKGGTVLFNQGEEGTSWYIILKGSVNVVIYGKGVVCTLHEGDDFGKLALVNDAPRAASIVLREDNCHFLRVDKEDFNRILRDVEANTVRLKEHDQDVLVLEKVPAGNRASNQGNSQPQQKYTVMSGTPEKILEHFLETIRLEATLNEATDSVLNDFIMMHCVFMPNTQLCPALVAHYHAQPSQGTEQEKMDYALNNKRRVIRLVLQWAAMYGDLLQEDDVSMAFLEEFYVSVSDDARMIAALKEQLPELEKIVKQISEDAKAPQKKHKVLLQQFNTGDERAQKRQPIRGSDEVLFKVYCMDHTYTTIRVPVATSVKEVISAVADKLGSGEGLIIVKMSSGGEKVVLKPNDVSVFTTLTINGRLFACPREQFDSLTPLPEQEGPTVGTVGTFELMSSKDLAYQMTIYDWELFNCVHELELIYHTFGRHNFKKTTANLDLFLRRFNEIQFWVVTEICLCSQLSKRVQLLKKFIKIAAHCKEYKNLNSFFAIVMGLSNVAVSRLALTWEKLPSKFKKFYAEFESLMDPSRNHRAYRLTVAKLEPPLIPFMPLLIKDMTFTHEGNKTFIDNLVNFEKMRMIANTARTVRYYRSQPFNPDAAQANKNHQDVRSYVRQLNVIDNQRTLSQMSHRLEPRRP
Assay: Confirmatory qHTS for agonist of cAMP-regulated guanine nucleotide exchange factor 4 (EPAC2) (AID 1645884);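 also: nucleotide exchange releases bodipy-GDP from Rap1 and this lowers its fluorescence; % is scaled to controls: 0 for no effect and ±100 for the full control effect; nearly all actives have a fitted effect of over 65% in size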
Conditions: EPAC2 GEF activity, Rap1B-BODIPY-GDP fluorescence; series mostly up to 154 µM; activation: at the top concentration

activation, inactive:
COc1cc(-c2cc(OC)c3c(C)oc(C)c3c(=O)c2)ccc1OC(=O)c1ccccc1F -4.51% [at 83.8 µM, percent relative to cAMP agonist control]
O=C(NCc1ccccc1)C(c1ccccc1)n1c(=O)c(-c2ccco2)nc2ccccc21 (stereo not given) 3.56% [at 17.1 µM, percent relative to cAMP agonist control]
CC(C)c1ccc(/C=C/C(=O)Nc2ccc(CN3CCOCC3)cc2)cc1 7.48%
Oc1cccc(C=Nc2cccc3ccccc23)c1O -16.4%
CCCC1=C(C(=O)OCC)C(c2ccco2)C(C#N)=C(N)O1 (stereo not given) 2.29% [at 17.1 µM, percent relative to cAMP agonist control]
O=C(Nc1ccc(Br)cc1C(=O)O)c1ccc2c(c1)C(=O)N(Cc1ccccc1)C2=O -15.1%
Cc1ccc(C(=O)c2cn(Cc3cccc(C)c3)c3nc(C)ccc3c2=O)cc1 0% [at 83.8 µM, percent relative to cAMP agonist control]
Clc1ccc(C(c2ccccc2)c2c[nH]c3ccccc23)s1 (stereo not given) 0% [at 83.8 µM, percent relative to cAMP agonist control]
CC(C)(C)Cc1c(-c2ccccc2)nc2ccc(Cl)cn12 9.48% [at 17.1 µM, percent relative to cAMP agonist control]
O=c1[nH][nH]c(-c2ccccc2O)c1C(C[N+](=O)[O-])c1ccc(Br)cc1 (stereo not given) -16.6% [at 83.8 µM, percent relative to cAMP agonist control]
C=CS(=O)(=O)N(Cc1ccccc1Br)[C@H](CO)CC(C)C 1.88% [at 17.1 µM, percent relative to cAMP agonist control]
CC1=NN(c2cccc(C(=O)O)c2)C(=O)/C1=C\C=C/c1ccccc1 6.16%
Cc1ccc(Nc2nnc(-c3ccc(C)c(S(N)(=O)=O)c3)c3ccccc23)cc1 -4.37% [at 83.8 µM, percent relative to cAMP agonist control]
COc1ccc(-c2[nH]c(-c3ccc(F)cc3)nc2SCC(=O)Nc2ccc(OC)c(OC)c2)cc1 0% [at 83.8 µM, percent relative to cAMP agonist control]
CN(C)S(=O)(=O)c1ccc(N2CCCC2)c(C(=O)NCC2COc3ccccc3O2)c1 (stereo not given) 6.96%
CC(=O)N1N=C(c2ccc(Cl)cc2)CC1c1ccc([N+](=O)[O-])cc1 (stereo not given) 7.36% [at 17.1 µM, percent relative to cAMP agonist control]
O=C(NCc1ccc2c(c1)CCN2C(=O)c1ccccc1)Nc1cccc(C(F)(F)F)c1 5.63% [at 83.8 µM, percent relative to cAMP agonist control]
O=C(CC(c1ccccc1)c1cc(Cl)ccc1O)N1CCCC1 (stereo not given) 5.06%
c1cc(-c2cc3nc(NC4CCCCC4)ccn3n2)ccc1OCCN1CCOCC1 0%
COc1ccc(Cn2c(-c3ccc(C)cc3)nc3c(c(=O)c4ccccc4n3C)c2=O)cc1 -1.59% [at 17.1 µM, percent relative to cAMP agonist control]
C=CCN1C(=O)[C@@H]2Cc3c([nH]c4ccccc34)C(c3ccc(O)cc3)N2C1=S (stereo not given in full) -29.5%
CN(C)c1ccc(-c2[nH][nH]c(=O)c2NC(=O)c2ccccn2)cc1 4.32%
O=C(CSc1nc(O)cc(=O)n1-c1ccccc1)Nc1ccc2c3c(cccc13)CC2 0% [at 17.1 µM, percent relative to cAMP agonist control]
N#C/C(=C/C1=C(N2CCOCC2)C(=C/c2cccc([N+](=O)[O-])c2)/CC1)C(=O)Nc1ccccc1F 1.67% [at 17.1 µM, percent relative to cAMP agonist control]
N#Cc1c(NC(=O)CSc2ncnc3sccc23)oc(-c2ccco2)c1-c1ccco1 11.2%
CCn1c(SCC(=O)N/N=C/C=C/c2ccco2)nnc1-c1ccccc1 -0.59%
COc1ccc2c(c1)Cc1sc(NC(=O)c3ccccc3C)nc1-2 -3.82% [at 83.8 µM, percent relative to cAMP agonist control]
Cc1ccc2[nH]cc(C(c3ccccc3)c3ccc(Cl)s3)c2c1 (stereo not given) 10.3% [at 83.8 µM, percent relative to cAMP agonist control]
CCc1nc2c(OCCC3CCCCC3)cccn2c1N(C)C(=O)c1ccc(C)cc1 -20.4%
CCOc1cc(CNCCSc2nnnn2C)ccc1OCc1ccc(Cl)cc1Cl 11.2% [at 83.8 µM, percent relative to cAMP agonist control]
CC(C)N(Cc1ccccc1)C(=O)c1nc(-c2ccc(Cl)cc2)n2c1CCCCC2 0% [at 83.8 µM, percent relative to cAMP agonist control]
O=C(Nc1ccc(S(=O)(=O)Nc2nccs2)cc1)c1cc(-c2ccccn2)nc2ccccc12 4.2% [at 17.1 µM, percent relative to cAMP agonist control]
COc1ccc(OC)c(CNC(=O)CCCc2cn(C)c3ccccc23)c1 6.17%
Cc1ccc(C)c(Cn2c(CN(C)Cc3ccccc3)nc3c2c(=O)n(C)c(=O)n3C)c1 9.4%
Cc1ccc(Cn2ccnc2SCC(=O)Nc2ccc3c(c2)OCO3)cc1 -32.2% [at 83.8 µM, percent relative to cAMP agonist control]
COc1ccc(OC)c(C(=O)c2coc3cc(Br)c(O)c(Br)c23)c1 14.3%
Cc1ccc(N(Cc2ccc([N+](=O)[O-])cc2)C(=O)c2ccco2)cc1 10.3%
CCn1c(SCC(=O)N/N=C/C=C\c2ccco2)nc2ccccc21 1.27%
COc1cc(C2CC(=O)Oc3cc(C)c(Br)c(C)c32)cc(OC)c1OC (stereo not given) 16.3% [at 17.1 µM, percent relative to cAMP agonist control]
CCc1nc(Oc2cccc(F)c2)c2oc3ccccc3c2n1 -3.44% [at 83.8 µM, percent relative to cAMP agonist control]
